Results taken from PMC11006913.
Substitutions are numbered along the chain they refer to.

What was measured:
Test in all cases: PBM; 200 nM protein, PBS
Conditions in all cases: dsDNA, one strand shown
[1] = biological target: T1, VENTX (Homo sapiens, UniProt O95231 78-163, R121Q)
T1 sequence: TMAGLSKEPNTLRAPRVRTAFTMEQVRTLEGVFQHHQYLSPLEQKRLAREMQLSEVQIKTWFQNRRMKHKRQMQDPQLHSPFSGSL

[2] = biological target: T2, VENTX (Homo sapiens, UniProt O95231 78-163)
T2 sequence: T1 sequence with Q44R

[3] = biological target: T3, VENTX (Homo sapiens, UniProt O95231 78-163, Y115F)
T3 sequence: T1 sequence with Y38F, Q44R

[4] = biological target: VAX1 (Homo sapiens, UniProt Q5SQQ9 86-172)
VAX1 (Homo sapiens, UniProt Q5SQQ9 86-172), sequence (Q5SQQ9 86-172): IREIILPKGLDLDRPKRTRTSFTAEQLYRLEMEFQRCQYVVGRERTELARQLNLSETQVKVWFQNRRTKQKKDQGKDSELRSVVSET

[5] = biological target: VAX1 (Homo sapiens, UniProt Q5SQQ9 86-172, T142I)
VAX1 (Homo sapiens, UniProt Q5SQQ9 86-172, T142I), sequence (Q5SQQ9 86-172 T142I): as the sequence (Q5SQQ9 86-172) above, with T57I counted along it

[6] = biological target: VAX1 (Homo sapiens, UniProt Q5SQQ9 86-172, K157R)
VAX1 (Homo sapiens, UniProt Q5SQQ9 86-172, K157R), sequence (Q5SQQ9 86-172 K157R): as the sequence (Q5SQQ9 86-172) above, with K72R counted along it

[7] = biological target: HOXB9 (Homo sapiens, UniProt P17482 171-250, T197M)
HOXB9 (Homo sapiens, UniProt P17482 171-250, T197M), sequence (P17482 171-250 T197M): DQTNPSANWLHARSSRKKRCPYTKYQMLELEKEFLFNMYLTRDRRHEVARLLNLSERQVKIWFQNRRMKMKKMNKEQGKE

[8] = biological target: HOXC9 (Homo sapiens, UniProt P31274 178-260, K195R)
HOXC9 (Homo sapiens, UniProt P31274 178-260, K195R), sequence (P31274 178-260 K195R): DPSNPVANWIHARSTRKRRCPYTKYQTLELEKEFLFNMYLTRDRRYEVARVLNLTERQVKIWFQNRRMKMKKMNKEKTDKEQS

[9] = biological target: HOXC10 (Homo sapiens, UniProt Q9NYD6 254-340)
HOXC10 (Homo sapiens, UniProt Q9NYD6 254-340), sequence (Q9NYD6 254-340): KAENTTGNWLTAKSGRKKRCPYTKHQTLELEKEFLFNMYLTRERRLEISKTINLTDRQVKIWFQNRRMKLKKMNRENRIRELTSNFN

[10] = biological target: HOXB9 (Homo sapiens, UniProt P17482 171-250)
HOXB9 (Homo sapiens, UniProt P17482 171-250), sequence (P17482 171-250): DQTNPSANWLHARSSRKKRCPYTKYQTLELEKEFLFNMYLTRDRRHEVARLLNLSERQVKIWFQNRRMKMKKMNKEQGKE

[11] = biological target: HOXC9 (Homo sapiens, UniProt P31274 178-260)
HOXC9 (Homo sapiens, UniProt P31274 178-260), sequence (P31274 178-260): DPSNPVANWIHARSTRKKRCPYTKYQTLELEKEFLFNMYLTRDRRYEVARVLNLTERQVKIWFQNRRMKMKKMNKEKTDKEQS

[12] = biological target: HOXD13 (Homo sapiens, UniProt P35453 263-343, T313R)
HOXD13 (Homo sapiens, UniProt P35453 263-343, T313R), sequence (P35453 263-343 T313R): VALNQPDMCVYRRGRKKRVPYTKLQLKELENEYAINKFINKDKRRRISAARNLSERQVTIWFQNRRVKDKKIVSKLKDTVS

[13] = biological target: HOXC9 (Homo sapiens, UniProt P31274 178-260, R193K)
HOXC9 (Homo sapiens, UniProt P31274 178-260, R193K), sequence (P31274 178-260 R193K): as the sequence (P31274 178-260) above, with R16K counted along it

[14] = biological target: HOXD13 (Homo sapiens, UniProt P35453 263-343)
HOXD13 (Homo sapiens, UniProt P35453 263-343), sequence (P35453 263-343): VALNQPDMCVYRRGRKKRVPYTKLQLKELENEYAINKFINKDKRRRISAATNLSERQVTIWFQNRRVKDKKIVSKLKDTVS

[15] = biological target: HOXC10 (Homo sapiens, UniProt Q9NYD6 254-340, K271E)
HOXC10 (Homo sapiens, UniProt Q9NYD6 254-340, K271E), sequence (Q9NYD6 254-340 K271E): as the sequence (Q9NYD6 254-340) above, with K18E counted along it

[16] = biological target: HOXD13 (Homo sapiens, UniProt P35453 263-343, T313A)
HOXD13 (Homo sapiens, UniProt P35453 263-343, T313A), sequence (P35453 263-343 T313A): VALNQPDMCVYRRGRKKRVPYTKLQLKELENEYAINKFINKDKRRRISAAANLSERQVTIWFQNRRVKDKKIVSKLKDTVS

[17] = biological target: HOXB9 (Homo sapiens, UniProt P17482 171-250, R186Q)
HOXB9 (Homo sapiens, UniProt P17482 171-250, R186Q), sequence (P17482 171-250 R186Q): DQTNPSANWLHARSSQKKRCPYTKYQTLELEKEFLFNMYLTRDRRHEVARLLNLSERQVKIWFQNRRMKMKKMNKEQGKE

[18] = biological target: HOXC9 (Homo sapiens, UniProt P31274 178-260, R222W)
HOXC9 (Homo sapiens, UniProt P31274 178-260, R222W), sequence (P31274 178-260 R222W): as the sequence (P31274 178-260) above, with R45W counted along it

Row | Sequence | binding signal [1] | binding signal [2] | binding signal [3] | binding signal [4] | binding signal [5] | binding signal [6] | binding signal [7] | binding signal [8] | binding signal [9] | binding signal [10] | binding signal [11] | binding signal [12] | binding signal [13] | binding signal [14] | binding signal [15] | binding signal [16] | binding signal [17] | binding signal [18]
1 | CGGGCGCA | 7.97 upbm affinity estimate (log intensity, higher = more binding, comparable within an allelic series) | 7.92 upbm affinity estimate (log intensity, higher = more binding, comparable within an allelic series) | 7.91 upbm affinity estimate (log intensity, higher = more binding, comparable within an allelic series) | 6.81 upbm affinity estimate (log intensity, higher = more binding, comparable within an allelic series) | 6.96 upbm affinity estimate (log intensity, higher = more binding, comparable within an allelic series) | 6.94 upbm affinity estimate (log intensity, higher = more binding, comparable within an allelic series) |  |  |  |  |  |  |  |  |  |  |  | 
2 | ATCATAAA |  |  |  |  |  |  | 9.69 upbm affinity estimate (log intensity, higher = more binding, comparable within an allelic series) | 12.7 upbm affinity estimate (log intensity, higher = more binding, comparable within an allelic series) | 12.5 upbm affinity estimate (log intensity, higher = more binding, comparable within an allelic series) | 11.9 upbm affinity estimate (log intensity, higher = more binding, comparable within an allelic series) | 12.8 upbm affinity estimate (log intensity, higher = more binding, comparable within an allelic series) | 10.8 upbm affinity estimate (log intensity, higher = more binding, comparable within an allelic series) | 12.7 upbm affinity estimate (log intensity, higher = more binding, comparable within an allelic series) | 11.8 upbm affinity estimate (log intensity, higher = more binding, comparable within an allelic series) | 11.8 upbm affinity estimate (log intensity, higher = more binding, comparable within an allelic series) | 11.8 upbm affinity estimate (log intensity, higher = more binding, comparable within an allelic series) | 11.7 upbm affinity estimate (log intensity, higher = more binding, comparable within an allelic series) | 10.9 upbm affinity estimate (log intensity, higher = more binding, comparable within an allelic series)
3 | TCGTAAAA |  |  |  |  |  |  | 9.97 upbm affinity estimate (log intensity, higher = more binding, comparable within an allelic series) | 13.1 upbm affinity estimate (log intensity, higher = more binding, comparable within an allelic series) | 12.8 upbm affinity estimate (log intensity, higher = more binding, comparable within an allelic series) | 12.6 upbm affinity estimate (log intensity, higher = more binding, comparable within an allelic series) | 13.2 upbm affinity estimate (log intensity, higher = more binding, comparable within an allelic series) | 11.1 upbm affinity estimate (log intensity, higher = more binding, comparable within an allelic series) | 13 upbm affinity estimate (log intensity, higher = more binding, comparable within an allelic series) | 12.3 upbm affinity estimate (log intensity, higher = more binding, comparable within an allelic series) | 12.3 upbm affinity estimate (log intensity, higher = more binding, comparable within an allelic series) | 12.2 upbm affinity estimate (log intensity, higher = more binding, comparable within an allelic series) | 12 upbm affinity estimate (log intensity, higher = more binding, comparable within an allelic series) | 11.3 upbm affinity estimate (log intensity, higher = more binding, comparable within an allelic series)
4 | CTCATAAA |  |  |  |  |  |  | 9.59 upbm affinity estimate (log intensity, higher = more binding, comparable within an allelic series) | 12.6 upbm affinity estimate (log intensity, higher = more binding, comparable within an allelic series) | 12.4 upbm affinity estimate (log intensity, higher = more binding, comparable within an allelic series) | 11.9 upbm affinity estimate (log intensity, higher = more binding, comparable within an allelic series) | 12.8 upbm affinity estimate (log intensity, higher = more binding, comparable within an allelic series) | 11.2 upbm affinity estimate (log intensity, higher = more binding, comparable within an allelic series) | 12.6 upbm affinity estimate (log intensity, higher = more binding, comparable within an allelic series) | 12.5 upbm affinity estimate (log intensity, higher = more binding, comparable within an allelic series) | 11.8 upbm affinity estimate (log intensity, higher = more binding, comparable within an allelic series) | 12.2 upbm affinity estimate (log intensity, higher = more binding, comparable within an allelic series) | 11.5 upbm affinity estimate (log intensity, higher = more binding, comparable within an allelic series) | 11.1 upbm affinity estimate (log intensity, higher = more binding, comparable within an allelic series)
5 | GTTTATTA |  |  |  |  |  |  | 9.87 upbm affinity estimate (log intensity, higher = more binding, comparable within an allelic series) | 12.6 upbm affinity estimate (log intensity, higher = more binding, comparable within an allelic series) | 12.4 upbm affinity estimate (log intensity, higher = more binding, comparable within an allelic series) | 11.7 upbm affinity estimate (log intensity, higher = more binding, comparable within an allelic series) | 12.6 upbm affinity estimate (log intensity, higher = more binding, comparable within an allelic series) | 11 upbm affinity estimate (log intensity, higher = more binding, comparable within an allelic series) | 12.6 upbm affinity estimate (log intensity, higher = more binding, comparable within an allelic series) | 12 upbm affinity estimate (log intensity, higher = more binding, comparable within an allelic series) | 11.6 upbm affinity estimate (log intensity, higher = more binding, comparable within an allelic series) | 11.8 upbm affinity estimate (log intensity, higher = more binding, comparable within an allelic series) | 11.5 upbm affinity estimate (log intensity, higher = more binding, comparable within an allelic series) | 11.2 upbm affinity estimate (log intensity, higher = more binding, comparable within an allelic series)
6 | GCTATAAA |  |  |  |  |  |  | 9.72 upbm affinity estimate (log intensity, higher = more binding, comparable within an allelic series) | 12.7 upbm affinity estimate (log intensity, higher = more binding, comparable within an allelic series) | 12.2 upbm affinity estimate (log intensity, higher = more binding, comparable within an allelic series) | 12 upbm affinity estimate (log intensity, higher = more binding, comparable within an allelic series) | 12.8 upbm affinity estimate (log intensity, higher = more binding, comparable within an allelic series) | 10.9 upbm affinity estimate (log intensity, higher = more binding, comparable within an allelic series) | 12.7 upbm affinity estimate (log intensity, higher = more binding, comparable within an allelic series) | 12 upbm affinity estimate (log intensity, higher = more binding, comparable within an allelic series) | 11.4 upbm affinity estimate (log intensity, higher = more binding, comparable within an allelic series) | 11.7 upbm affinity estimate (log intensity, higher = more binding, comparable within an allelic series) | 11.7 upbm affinity estimate (log intensity, higher = more binding, comparable within an allelic series) | 11 upbm affinity estimate (log intensity, higher = more binding, comparable within an allelic series)
